High-throughput results deposited in PubChem by National Center for Advancing Translational Sciences (NCATS).
Compounds with a hit are over-represented: about 5.2% of the library has one in this group of screens.
Tau fluor cs: Counterscreen qHTS for Inhibitors of Tau Fibril Formation, Fluorescence Polarization | hit rate 0.93% among 280,000 | tau K18 P301L Alexa594 fluorescence, heparin fibrillization | Potency, µM (titrated, usually from 57.7 µM) | AID 1463, 2008; also: nearly all actives have a fitted effect of over 55% in size
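Human K18 P301L tau (15 uM unlabeled plus 0.24 uM Alexa 594-labeled, final) in 100 mM sodium acetate pH 7 was mixed with compound and 20 uM heparin and incubated 6 hr at 37 C.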
Tau fibril ThT: qHTS for Inhibitors of Tau Fibril Formation, Thioflavin T Binding. Microtubule-associated protein tau (Homo sapiens), P10636. recombinant tau K18 P301L (four-repeat tau fragment), heparin-induced fibrillization, ThT fluorescence. Potency, µM (series often up to 57.4 µM), actives largely listed as inhibitors. hit rate 2.1% among 270,000; also: nearly all actives have a fitted effect of over 55% in size
Target sequence (P10636 561-689 P618L limits assumed): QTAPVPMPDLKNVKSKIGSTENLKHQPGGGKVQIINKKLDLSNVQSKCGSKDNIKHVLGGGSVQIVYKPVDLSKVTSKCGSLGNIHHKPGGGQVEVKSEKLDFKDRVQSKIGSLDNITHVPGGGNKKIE
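In this qHTS, human K18 P301L tau is incubated with compound and heparin for 6 hr at 37 C, and Thioflavin T fluorescence then reports fibril load.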
Sfp inh: qHTS Assay for Inhibitors of Bacillus subtilis Sfp phosphopantetheinyl transferase (PPTase); 4'-phosphopantetheinyl transferase ffp (Bacillus subtilis), Q9F4F7; Biochemical Sfp PPTase activity, qHTS; Potency, µM, actives largely listed as inhibitors; hit rate 3.5% among 310,000; AID 1490, 2009;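 also: the enzyme is Sfp with the accession as filed and its product quenches rhodamine fluorescence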
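With Hepes-Na pH 7.6 buffer containing 10 mM MgCl2, Sfp (15 nM) modified BHQ-2-YbbR (12.5 uM) using rhodamine-CoA (5 uM). Two reads 30 minutes apart at 525/598 nm yielded each well's rate.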
FBPA coupling cs: qHTS Assay for Inhibitors of Fructose-1,6-bisphosphate Aldolase from Giardia Lamblia: Coupling assay counterscreen | coupling enzyme system counterscreen, AmpLite Red fluorescence | activity change, negative = inhibition, % at 58.2 µM, hits read low | hit rate 0.67% among 290,000; in the data active = activity change below about -30%
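Compounds tested against the coupling enzymes alone at 57.5 uM final; readout was AmpLite Red fluorescence (525/598 nm) after 20 min at RT.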
Tau FP inhib: qHTS for Inhibitors of Tau Fibril Formation, Fluorescence Polarization; Microtubule-associated protein tau (Homo sapiens), P10636; K18 P301L tau heparin fibrillization, Alexa594 FP, 6 h; Potency, µM (doses to about 57.7 µM), actives largely listed as inhibitors; hit rate 0.39% among 280,000; AID 1468, 2008; also: nearly all actives have a fitted effect of over 55% in size
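Recombinant K18 P301L […], labeled with Alexa 594 at 0.24 uM over 15 uM unlabeled; heparin inducer 20 uM final; 37 C, 6 hr; FP endpoint.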
A number is an active result; - = inactive; ? = inconclusive; . = no result shown; ! = a repeat was not active; [ ] = remark or other dose. Unless noted, calls follow the shape of the dose curve; as a rule, active = well fitted curve in the direction sought with a large enough effect; inconclusive = small, poorly fitted or top-dose-only effect, or another doubt; inactive = no such curve, though single readings can be large; an effect the other way counts as inactive or inconclusive.

SMILES | Tau fluor cs | Tau fibril ThT | Sfp inh | FBPA coupling cs | Tau FP inhib
Cc1ccc(NC(=O)CN2C(=O)c3ccccc3Sc3ccc(C(=O)N4CCOCC4)cc32)cc1F | - | - | . | . | -
CCOc1cc(/C=N/NC(=O)Cn2nc([N+](=O)[O-])cc2C)cc(Br)c1OCc1ccccc1F | ? | - | - | - | ?
CCCC1O[C@@H]2C[C@H]3[C@@H]4CCC5=CC(=O)C=C[C@]5(C)C4[C@@H](O)C[C@]3(C)[C@]2(C(=O)CO)O1 (stereo partly specified) | - | - | . | . | -
CCOC(=O)/C(=N\Nc1ccccc1)P(=O)(c1ccccc1)c1ccccc1 | - | - | 20µM | - | -
CN1CCc2nc3sc(C(=O)Nc4c(F)cccc4F)c(N)c3cc2C1 | ? | ? | . | . | -
CCNC(=O)CC1C(=O)N(c2cccc(OC)c2)C(=O)N1Cc1ccc(OC)c(OC)c1 (stereo unspecified) | - | - | . | . | -
O=[N+]([O-])c1cc(S(=O)(=O)C(F)(F)F)ccc1Sc1nc2ccccc2s1 | 13µM[quencher] | 16µM | - | - | -
CCC(=O)Nc1ccc2nc3c(=O)n(C)c(=O)n(C)c3nc2c1 | - | - | . | . | -
COc1ccc(NC(=O)CSc2nc(-c3ccc(OC)c(OC)c3)[nH]c2-c2ccc(C)cc2)cc1 | 4.47µM[quencher] | - | . | . | -
CCCCOc1ccc(C(=O)Nc2cccc(-c3nc4cccnc4s3)c2)cc1 | - | - | . | . | -
Cc1ccc(-n2c3c(cc(C(=O)NCc4ccco4)c2=O)C(=O)CCC3)cc1 | - | - | - | - | -
COc1cc([N+](=O)[O-])ccc1NC(=S)Nn1cnnc1 | . | . | 20µM | . | .
CN(C)S(=O)(=O)c1ccc2c(c1)N(CC(=O)Nc1ccc(F)cc1)C(=O)CS2 | - | - | . | . | -
NS(=O)(=O)c1ccc(Nc2nc(-c3ccc(O)cc3O)cs2)cc1 | 14µM[quencher] | 6.3µM | - | - | -
COc1ccc(N/N=C(\C#N)C(=N)N2CCCCC2)cc1 | - | ? | - | - | -
CC[C@H](C)[C@H](NC(=O)[C@H](Cc1cnc[nH]1)NC(=O)[C@@H](NC(=O)[C@H](CCCNC(=N)N)NC(=O)[C@H](CCCCN)NC(=O)[C@H](CCCNC(=N)N)NC(=O)[C@H](CCCCN)NC(=O)[C@@H](N)CC(N)=O)[C@@H](C)CC)C(=O)NCC(=O)N1CCC[C@H]1C(=O)NCC(=O)N[C@@H](CCCNC(=N)N)C(=O)N[C@@H](C)C(=O)N[C@@H](Cc1ccccc1)C(=O)N[C@@H](Cc1ccc(O)cc1)C(=O)N[C@H](C(=O)N[C@H](C(=O)N[C@@H](CCCCN)C(=O)N[C@@H](CC(N)=O)C(=O)N[C@H](C(=O)N[C@H](C(=O)NCC(=O)N[C@H](C(=O)N[C@H](C(=O)N[C@@H](CS)C(=O)O)[C@@H](C)CC)[C@@H](C)O)[C@@H](C)CC)[C@@H](C)CC)[C@@H](C)O)[C@@H](C)O | . | . | - | - | .
C=CCN1C(=O)/C(=C2/C(=O)N(CC(=O)O)c3ccccc32)S/C1=N/c1nccs1 | ? | 7.1µM | - | - | -
Cc1cc(N2CCCCC2)nc2ccc(NC(=O)/C=C/c3ccccc3Cl)cc12 | 10µM[quencher] | 4.47µM | . | . | -
CCNC(=S)NNc1nncc2ccccc12 | - | - | 4µM | - | -
O=C(O)[C@@H](O)[C@@H](O)[C@@H](O)[C@@H](O)C(=O)O (tested in a mixture with another compound) | . | . | - | - | .
CC(C)C1NC2(C(=O)c3ccccc3C2=O)C2C(=O)N(c3ccc(F)cc3)C(=O)C12 (stereo unspecified) | - | - | 25µM | - | -
Cc1cc(N2CCN(C)CC2)nc2ccc(NC(=O)c3ccc(Br)o3)cc12 | ? | ? | - | - | -
Cc1[nH]c2ccccc2c1C(=O)COC(=O)c1c(-c2c(F)cccc2Cl)noc1C | ? | - | - | - | 14.1µM
Cc1ccc(/C(N)=N/OC(=O)CCc2ccccc2)cc1 | ? | 31.6µM | - | - | ?
Cc1ccc(S(=O)(=O)N(Cc2nc(-c3cccc(C)c3)no2)C2CCCCC2)cc1 | ? | ? | . | . | -
SMILES | Tau fluor cs | Tau fibril ThT | Sfp inh | FBPA coupling cs | Tau FP inhib
COc1cc(NC(=O)Cc2noc3ccccc23)cc(OC)c1OC | - | ? | . | . | -
COC(=O)CCCC1=CC2=C(c3ccccc3)C(=O)C(C)(OC(=O)C3CCCC3)C(=O)C2=CN1CCN1CCOCC1 (stereo unspecified) | -[11.6 µM] | -[11.5 µM] | - | -34.8! | -[11.6 µM]
Cc1ccc(/C=N/NC(=O)c2csc(C)c2)o1 | - | ? | - | - | -
CN(C)c1ccc(NC(=O)CSc2nc(N)c(C(=O)Nc3ccc(N(C)C)cc3)s2)cc1 | 12.6µM[quencher] | 2.51µM | - | - | -
COc1ccc(-c2nnc3c4ccccc4c(-c4ccccc4)nn23)cc1 | - | - | . | . | -
Cc1cccc(NC(=O)C2CCN(S(=O)(=O)c3ccc4[nH]c5c(c4c3)CCCCC5)CC2)c1 | ? | - | . | . | -
Cc1c(C=O)c(Cl)n(C)c(=O)c1C#N | - | ? | ? | -46 | -
COC(=O)CCc1sc(Nc2ccccc2)nc1-c1ccc(OC)cc1 | 16µM[quencher] | ? | - | - | -
COc1ccc(C2CC(=O)C(C(c3ccc(O)cc3)C3C(=O)CC(c4ccc(OC)cc4)CC3=O)C(=O)C2)cc1 (stereo unspecified) | - | ? | 35µM | - | -
CCc1cccc(NC(=O)Nc2cccs2)c1 | ? | ? | 32µM | - | ?
CCNc1ncc2nc(-c3ccc(OC)cc3)c(=O)n(-c3ccc(OC)cc3)c2n1 | . | . | - | - | .
N/C(=N\OC(=O)CCc1ccccc1)c1ccc(Br)cc1 | - | - | - | - | -
COC(=O)c1ccccc1NC(=O)CCC(=O)N1CC(C)Oc2ccc(C)cc21 (stereo unspecified) | . | . | - | - | .
CSc1nnc(C)c(/C=C/Nc2ccc(Cl)cc2)n1 | - | 16µM | - | - | -
O=C(NCc1cccc(F)c1)C1CCN(c2nn3cc(-c4ccc(F)cc4)nc3s2)CC1 | - | - | . | . | -
CCCCc1nc2c(c3c1C[C@H](C)OC3)CN(C(=O)C1CCCCC1)CC2 | -[11.6 µM] | -[11.5 µM] | - | - | -[11.6 µM]
O=C(Cn1c(=O)n(-c2ccc(Cl)cc2)c(=O)c2c3c(sc21)CCCCC3)Nc1cccc(Cl)c1 | - | - | . | . | ?
Cc1ccc(NC(=O)C(=O)NCC(c2cccnc2)N2CCN(Cc3ccccc3)CC2)cc1C (stereo unspecified) | - | - | . | . | -
O=C(Nc1nnc(-c2ccncc2)o1)c1cccc(N2C(=O)CCC2=O)c1 | - | - | 56.2µM | - | -
Cc1oc(-c2ccc(C(=O)Nc3cccc(C(F)(F)F)c3)cc2)nc1CSc1ccccc1 | ? | - | . | . | 14.1µM
CCOc1c(OC(C)=O)ccc(/C=C2\N=C(SCC)SC2=O)c1[N+](=O)[O-] | 18µM[quencher] | 14µM | - | - | ?
CC1(OC(=O)C2CCCC2)C(=O)C=C2C=C(c3ccsc3)N(C3CCCCC3)C=C2C1=O (stereo unspecified) | -[11.6 µM] | 14.1µM! | - | - | ?
FC(F)(F)c1ccccc1NC(=S)Nn1cnnc1 | . | . | 20µM | . | .
CC(C)CC(=O)n1sc(NC(=O)c2ccccc2)nc1=O | - | 22µM | - | - | ?
CCCC(C(=O)O)N1C(=O)/C(=C2\C(=O)N(C)c3ccccc32)SC1=S (stereo unspecified) | - | ? | - | - | -
COc1ccc(Nc2cc(C)c3cc(NC(=O)COc4cccc(C)c4)ccc3n2)cc1 | 11.2µM[quencher] | 7.08µM | . | . | ?
CCN(CC)S(=O)(=O)c1ccc(/C=C/C(=O)Nc2cccc(F)c2)cc1 | ? | ? | - | - | 35µM
CC(=O)Nc1ccc(S(=O)(=O)N2CCC(c3nnc(-c4ccc(C)cc4)o3)CC2)cc1 | ? | - | 50µM | - | -
Cc1ccc2[nH]c(=O)c(CN(Cc3ccc4c(c3)OCO4)Cc3nnnn3Cc3ccco3)cc2c1 | - | - | - | - | -
Cc1cc(C)n(C)c(=O)c1C#N | - | - | - | - | -
